PD-1 reversal – activators reversing PD-1 mediated T-cell inhibition, primary screen, luminescence, primary human CD4 T cells, PD-L1 beads | CellTiter-Glo 96 h | activation, % (concentration not given with the values) | 29,000 tested, under 10 active | AID 2316, 2010; call rule not given here;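 further: 0% = median vehicle wells and 100% = positive control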
U2OS ROS induce – ROS inducers in U2OS cancer cells, primary screen, cell-based, H2DCF-DA fluorescence; U2OS ROS induction; ROS induction (% of piperlongumine), % at 10 µM; 46,000 tested, 2% active; in the data active means ROS induction above about 79%, passing the limit was not always enough;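 further: 0% = DMSO vehicle median and 100% = reference compound median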
YB-1 expr inh – inhibitors of YB-1 gene expression, primary screen, cell-based, fluorescence | U2OS, qRT-PCR YB-1 vs CDIP delta delta Cp, 16 h; active compounds read high; zero = DMSO, each unit about twofold | delta delta Cp (YB-1 minus CDIP) (concentration not given with the values) | 30,000 tested, 0.37% active | AID 434959, 2010;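 active means delta delta Cp rounded down to an integer at or above 3, about 3 SD of DMSO wells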;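 further: higher means less YB-1 transcript or more CDIP transcript relative to DMSO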
An asterisk follows results filed as active. Rows were chosen to be rich in hits. Some 2.1% of all compounds tested hit in one or more screens of this group.

Screening CC1CCCCC1NC(=O)c1cnn2c(C(F)(F)F)cc(-c3ccccc3)nc12 (centres undefined) returned U2OS ROS induce 134*.
Cc1cc2ncc(-c3ccnc(SCCS(=O)(=O)c4ccccc4)n3)c(C)n2n1 was read as PD-1 reversal 1, U2OS ROS induce 39 and YB-1 expr inh 0.0066.
For CC(C)(C)c1ccc(-c2cc3ccccn3c2)cc1 the results were PD-1 reversal 1, U2OS ROS induce 7 and YB-1 expr inh 10*.
Cc1cc(C)c2c(CC(=O)Nc3c(C(=O)c4ccccc4)oc4ccccc34)coc2c1 was read as U2OS ROS induce 10.
For C[C@H]1CN([C@@H](C)CO)C(=O)Cc2cc(NC(=O)Cc3cn(C)c4ccccc34)ccc2O[C@H]1CN(C)Cc1ccc(C(=O)Nc2ccccc2N)cc1 the results were PD-1 reversal -2, U2OS ROS induce 26 and YB-1 expr inh -0.55.
`C=C[C@]1(C)C[C@H](O)[C@H]2C(=C)C(=O)O[C@@H]2[C@H]1C(=C)CO` gave PD-1 reversal -1, U2OS ROS induce 15 and YB-1 expr inh 0.56.
Screening COc1ccc(CCNC(=O)c2ccc3c(=O)n(CCC4=CCCCC4)c(=S)[nH]c3c2)cc1OC returned U2OS ROS induce 96*.
Cc1ccc(S(=O)(=O)Nc2ccc3c(c2)C(=O)N([C@@H](C)CO)C[C@@H](C)[C@@H](CN(C)Cc2ccc(Oc4ccccc4)cc2)O3)cc1 was read as U2OS ROS induce 10 and YB-1 expr inh 0.053.
COCCOC(=O)N1C(=O)[C@@]2(c3ccccc31)[C@H](c1ccc(O)cc1)N1[C@H](c3ccccc3)[C@H](c3ccccc3)OC(=O)[C@H]1[C@@H]2C(=O)N1CCc2cc(OC)c(OC)cc2C1 was read as U2OS ROS induce 11 and YB-1 expr inh -0.078.
For Cc1cc(N(CC(=O)Nc2ccccc2C(=O)N2CCCC2)S(C)(=O)=O)ccc1Br the results were PD-1 reversal -1 and U2OS ROS induce -3.
Screening O=C1O[C@@H](c2ccccc2)[C@@H](c2ccccc2)N2[C@@H](c3ccc(OCCO)cc3)[C@]3(C(=O)Nc4ccccc43)[C@@H](C(=O)NC[C@H](O)c3ccccc3)[C@H]12 returned U2OS ROS induce 103* and YB-1 expr inh -0.17.
Cc1cc(C(=O)Nc2cccc3c2O[C@@H](CN(C)Cc2ccc(-c4ccccc4)cc2)[C@H](C)CN([C@H](C)CO)C3=O)n(C)n1 was read as U2OS ROS induce 78* and YB-1 expr inh 0.16.
CCC(Sc1nc(Nc2ccc(F)cc2)c2ccccc2n1)C(=O)Nc1ccc2c(c1)OCO2 (centres undefined) was read as U2OS ROS induce 118*.
CC(C)NC(=O)N(C)C[C@H]1Oc2ccc(NS(=O)(=O)c3cccs3)cc2C(=O)N([C@@H](C)CO)C[C@@H]1C was read as PD-1 reversal 0, U2OS ROS induce -7 and YB-1 expr inh 0.059.
`CC(NC(=O)/C=C/C(=O)O)C(=O)NC(C(=O)NC(Cc1c[nH]c2ccccc12)C(=O)O)C(C)c1c[nH]c2ccccc12` (centres undefined) gave PD-1 reversal 0, U2OS ROS induce -6 and YB-1 expr inh 1.1.
O=C(NO)c1cccc(C(=O)N/N=C/c2cc(O)ccc2[N+](=O)[O-])c1 was read as U2OS ROS induce -9 and YB-1 expr inh -0.61.
CC(C)c1ccc(Nc2nc(N3CCCCC3)nc(N3CCCCC3)n2)cc1 was read as U2OS ROS induce 3.
CC(=O)Nc1nonc1-c1nc2ccccc2n1Cc1ccccc1Br was read as PD-1 reversal -4 and U2OS ROS induce 12.
C[C@@H]1CN([C@H](C)CO)C(=O)Cc2cc(NC(=O)Nc3ccc4c(c3)OCO4)ccc2O[C@@H]1CN(C)CC1CCCCC1 was read as PD-1 reversal 1, U2OS ROS induce 4 and YB-1 expr inh -0.63.
Screening c1ccc(OCCSc2nnc3n(-c4ccccc4)c4ccccc4n23)cc1 returned PD-1 reversal 0 and U2OS ROS induce 13.
`COCCOC(=O)N1C(=O)[C@@]2(c3ccccc31)[C@H](C(=O)N1CCc3cc(OC)c(OC)cc3C1)[C@H]1C(=O)O[C@H](c3ccccc3)[C@H](c3ccccc3)N1[C@@H]2c1ccc(O)cc1` gave U2OS ROS induce 185* and YB-1 expr inh -0.089.
`COc1ccc(OC)c(N(CC(=O)Nc2cccc(Cl)c2C)S(C)(=O)=O)c1` gave PD-1 reversal 0 and U2OS ROS induce -3.
For C[C@H]1CN([C@@H](C)CO)C(=O)c2cccc(NC(=O)Nc3ccc4c(c3)OCO4)c2O[C@@H]1CN(C)Cc1ccc(C(=O)Nc2ccccc2N)cc1 the results were PD-1 reversal -4, U2OS ROS induce 123* and YB-1 expr inh -0.54.
For C[C@@H]1CCCCO[C@@H](CN(C)C(=O)Nc2cccc3ccccc23)[C@@H](C)CN([C@H](C)CO)C(=O)c2cc(NC(=O)Cc3ccccc3)ccc2O1 the results were PD-1 reversal 3, U2OS ROS induce 177* and YB-1 expr inh 0.2.
`COCCCNC(=O)[C@@]1(Cc2ccccc2CN=[N+]=[N-])N=C(c2ccc(OCCCO)cc2)O[C@H]1c1ccccc1` gave U2OS ROS induce 26 and YB-1 expr inh 0.58.
For C[C@@H]1CN([C@H](C)CO)C(=O)Cc2cc(NC(=O)Nc3ccc4c(c3)OCO4)ccc2O[C@@H]1CN(C)C the results were PD-1 reversal 2, U2OS ROS induce -2 and YB-1 expr inh 0.22.
For C[C@@H]1CN([C@@H](C)CO)C(=O)Cc2cc(NC(=O)Cc3ccccc3)ccc2O[C@@H]1CN(C)CC1CCCCC1 the results were PD-1 reversal 3, U2OS ROS induce 4 and YB-1 expr inh 0.021.
`Cc1ccc(CSc2nnc(-n3c(=O)c(C#N)cc4c(=O)n5ccccc5nc43)s2)cc1` gave U2OS ROS induce 189*.
Screening C[C@@H]1CCCCO[C@H](CN(C)Cc2ccc(C(F)(F)F)cc2)[C@@H](C)CN([C@H](C)CO)C(=O)c2cc(NC(=O)CCC(F)(F)F)ccc2O1 returned PD-1 reversal 1, U2OS ROS induce 9 and YB-1 expr inh 0.026.
For C[C@@H]1CN([C@@H](C)CO)C(=O)Cc2cc(NS(C)(=O)=O)ccc2O[C@@H]1CN(C)Cc1ccc(Cl)c(Cl)c1 the results were PD-1 reversal -3, U2OS ROS induce 104* and YB-1 expr inh -0.19.
For Cc1noc(C)c1NC(=O)N(C)C[C@H]1Oc2ccc(NC(=O)Cc3ccccc3)cc2CC(=O)N([C@@H](C)CO)C[C@@H]1C the results were PD-1 reversal 0, U2OS ROS induce -9 and YB-1 expr inh 0.067.
COc1cc2c(cc1OC)CN(C(=O)[C@H]1[C@@H]3C(=O)O[C@@H](c4ccccc4)[C@@H](c4ccccc4)N3[C@@H](c3ccc(OCCO)cc3)[C@]13C(=O)Nc1ccc(C#CC4(O)CCCCCC4)cc13)CC2 was read as U2OS ROS induce 6 and YB-1 expr inh 0.1.
`COc1ccc(NC(=O)Nc2ccc3c(c2)C(=O)N([C@H](C)CO)C[C@H](C)[C@@H](CN(C)C(=O)C2CCCCC2)OCCCC[C@@H](C)O3)cc1` gave PD-1 reversal -1, U2OS ROS induce 114* and YB-1 expr inh 0.35.
`COc1ccc(S(=O)(=O)Nc2cccc3c2O[C@@H](CN(C)Cc2ccc(Oc4ccccc4)cc2)[C@H](C)CN([C@H](C)CO)C3=O)cc1` gave PD-1 reversal 1, U2OS ROS induce 19 and YB-1 expr inh -0.81.
Screening O=C(CSc1nnc(-c2ccncc2)n1-c1ccccc1)c1c[nH]c2ccccc12 returned PD-1 reversal 3 and U2OS ROS induce -5.
